Assay outcomes as filed in PubChem.
Rows were chosen to be rich in hits. Some 21% of all compounds tested hit in one or more screens of this group.
Pf growth 96h: P. falciparum growth inhibition at 96 hours | P. falciparum luciferase reporter growth, 96 h | Potency, µM (highest dose often 28.7 µM), without a hit: top-dose activity change, negative = inhibition, usual class: inhibitors | 320,000 compounds, 6.9% hits | AID 504834; note: potency is the fitted concentration of half-maximal effect; % is set by controls: 0 for no effect and ±100 for the full control effect
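P. falciparum expressing integrated firefly luciferase grown in erythrocytes (2% hematocrit, 0.05% parasitemia final) with compounds for 96 hours at 37 C, 5% CO2. Growth inhibition read as loss of luminescence after adding luciferase detection reagent.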
Cycloheximide cs: counter-screen hit for Shiga toxin inhibitors, cycloheximide; cell reporter, cycloheximide protein synthesis inhibition counterscreen; max response, %; 300,000 compounds, 12% hits; AID 2314; in the data active = max response mostly above about 13%, no sharp cut-off; inactive = mostly below about 14%; note: read at 38.3 µM for the half of the compounds with a filed dose; 0% is about no effect
NS1 inh: blocks influenza NS1 protein function | Potency, µM (series often up to 46.1 µM), for inactives: top-dose activity, positive = more growth | 270,000 compounds, 0.4% hits | AID 2326; calls by dose curve; note: potency is the fitted concentration of half-maximal effect; actives are rising curves; nearly all actives have a fitted effect of over 50% in size
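S. cerevisiae expressing influenza A NS1, grown in glucose, washed, then diluted 1:100 into pH 6.0 -URA galactose medium with 23 nl compound. Growth recovery read as OD600; NS1-free strain serves as control.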
Pf growth 48h: P. falciparum growth inhibition at 48 hours (one generation); Potency, µM (titrated, usually from 28.7 µM), for the others: at the highest dose activity change, negative = inhibition, most hits filed as inhibitors; 310,000 compounds, 5.9% hits; AID 504832; P. falciparum luciferase growth in erythrocytes, 48 h; note: potency is the fitted concentration of half-maximal effect; % is set by controls: 0 for no effect and ±100 for the full control effect
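Erythrocytes infected with P. falciparum carrying an integrated firefly luciferase reporter (2% hematocrit, 0.1% parasitemia final) were exposed to compounds in RPMI 1640 with 0.5% Albumax at 37 C, 5% CO2. Growth inhibition was scored as reduced luminescence.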
Shiga toxin inh: blocks Shiga toxin action in Vero cells; Vero cells, Shiga toxin protein synthesis inhibition reporter; inhibition, % at 38.7 µM; 290,000 compounds, 9.2% hits; AID 2315; in the data active = inhibition mostly above about 28%, no sharp cut-off; inactive = mostly below about 43%; note: 0% is about no effect
Active calls of the source: *; i = inactive; u = inconclusive; x = no result given; [ ] = remark or other dose. Unless noted, calls come from the whole dose curve; as a rule, active = well fitted inhibition curve with a large enough effect; inconclusive = small, poorly fitted or top-dose-only effect, or another doubt; inactive = no such curve, though single readings can be large or run the other way.

SMILES | Pf growth 96h | Cycloheximide cs | NS1 inh | Pf growth 48h | Shiga toxin inh
COc1ccc(N2C(=O)CC(NNC(=O)c3ccc(Br)s3)C2=O)cc1 (configuration not stated) | -32.6%[5.75 µM] | 1.4 | 6.9% | 10.5% | 7.8
CCN(CC)C1CCS(=O)(=O)C1 (configuration not stated) | 0.185µM* | -5.3 | x | 37.3% | -7.9
COc1ccccc1-c1nc(SCC(=O)N(C)c2ccccc2)c2c(=O)n(C)c(=O)n(C)c2n1 | u | -5.1 | x | -14.1% | -10.0
Oc1ccc(Cl)cc1CNc1ccccn1 | 10.4µM* | 15.1* | -15.6% | u | 51.5
CCn1nnc(NC(=O)c2ccco2)n1 | -3.1% | 6.4 | 7.3% | 40.0% | 4.6
O=C(N/N=C/c1cccnc1)c1ccc2c(c1)OCO2 | -18.6% | 38.4* | 4.8% | -25.4%[0.00184 µM] | 55.0*
CC(C)NC(=O)c1ccc(CS(=O)(=O)c2ccc(Br)cc2)o1 | 28.1% | -3.4 | 1.1% | x | 4.0
N#CC1(NC(=O)COC(=O)c2cc(O)c3ccccc3c2O)CCCCC1 | 11.7µM* | x | x | u | x
O=C(CNC(=O)OCc1ccccc1)NC1CCCCCCC1 | 18.5% | 2.2 | -19.5% | 7.4% | 19.6
c1ccc(N2CCN(c3nc4cc5c(cc4s3)OCCO5)CC2)cc1 | u | 84.1* | 2.1% | 172.5% | 95.4*
Cc1cc(NC(=O)CSc2cn(CCNC(=O)c3ccc(Cl)cc3)c3ccccc23)no1 | -60.5% | 37.6* | u | -14.7% | 12.7
O=c1cc(O)c2sc3nc4c(c(C(F)(F)F)c3c2[nH]1)CCCCC4 | 3.2% | -1.6 | 12.7% | 2.08µM* | -1.7
Cc1ncc(CO)c(/C=N/N=C/c2ccccc2O)c1O | -8.1% | 16.0* | 12.7% | u | 34.3
CC(C)[C@H](N[C@@H](C)c1ccccc1)c1c(O)ccc2ccccc12 | u | 4.5 | 3.9% | 2.94µM* | 9.7
O=C(NNC(=O)C1C2C=CC(C2)C1C(=O)O)c1ccccc1 (configuration not stated) | -16.3% | 38.6* | -10.9% | 4.2% | 100.6*
CC(=O)c1ccccc1N(C(=O)c1ccco1)C(C(=O)NC1CCCC1)c1ccc(C)cc1 (configuration not stated) | u | -1.0 | 11.6% | -9.1% | -7.4
CCOc1ccc2nc(NS(=O)(=O)c3ccc(NC(C)=O)cc3)sc2c1 | 1.6% | 1.4 | 1.4% | 90.6% | 25.3
N#Cc1nc(-c2cccs2)oc1NCc1ccccc1Cl | x | 18.1* | 17.6% | -14.0% | 86.3*
COc1ccc(C)cc1N(CC(=O)NC1CCCC1)C(=O)CCC(=O)Nc1cc(C)on1 | 32.3% | -5.4 | -7.8% | -8.0% | -6.1
O=C(c1ccc(CNc2c(N3CCCC3)c(=O)c2=O)cc1)N1CCc2ccccc2C1 | u | -2.7 | 2.0% | -17.9% | 11.5
C=C(C)COc1ccc(-c2[nH]ncc2-c2ccc(Br)cc2)c(O)c1 | 1.65µM* | -3.7 | 22.3% | 3.7µM* | -11.1
O=C(COc1ccc(Cl)cc1Cl)NNC(=S)NCc1ccco1 | 0.1% | 16.6* | -8.9% | 28.3% | 21.9
COc1ccc(CCC(=O)NCCCNC(=O)CCc2ccc(OC)cc2)cc1 | 7.7% | -4.3 | -1.0% | -8.8% | -6.8
CCCCCN(C(=O)CCC(=O)OCC(=O)NCc1cccc(OC)c1)c1c(N)n(CCCC)c(=O)[nH]c1=O | -1.7% | 0.7 | 2.9% | 55.3% | 10.0
Nc1ccc(S(=O)(=O)N2CCOCCOCCOCCOCCOCC2)cc1 | 15.3% | -2.7 | 2.6% | 11.7% | x
SMILES | Pf growth 96h | Cycloheximide cs | NS1 inh | Pf growth 48h | Shiga toxin inh
CCc1ccccc1NC(=O)c1cc(S(=O)(=O)N2CCCC2)c[nH]1 | u | -3.1 | 1.8% | -16.6% | -6.3
COc1ccc(OCc2cc(C(=O)NCC3CCCCO3)no2)c(Cl)c1 (configuration not stated) | 22.9% | 45.8* | -27.9% | -8.9% | 73.5*
O=C(CSc1nc(O)c(C2CCCCC2)c(=O)[nH]1)N1CCOCC1 | u | -2.4 | 0.1% | -20.2% | -8.1
COc1ccc(-c2ccc3c(N)c(C(=O)NC(C)C)sc3n2)cc1OC | u | 13.8 | 1.4% | u | 35.2
O=C1ON=C(c2ccccc2)/C1=C/c1ccc(-c2ccccc2[N+](=O)[O-])o1 | 8.28µM* | -2.4 | -0.9% | u | 26.5
COc1c(Cl)cnn(-c2ccc(Cl)c(Cl)c2)c1=O | 38.1% | 17.2 | x | u | 35.2
CC(=O)NCCN=Cc1sc2ccccc2c1O | 3.7µM* | 40.4* | -29.3% | 30.7% | 68.4*
Cc1ccc(NS(=O)(=O)c2ccc(OCC(=O)Nc3cccc([N+](=O)[O-])c3)c(C)c2)cc1 | 14.7µM* | 0.3 | 6.7% | u | -18.6
COc1ccc(C(=O)NC(=S)Nc2ccc(S(N)(=O)=O)cc2)cc1 | u | 17.6* | -4.5% | 0.0% | 35.3
CC(C)c1onc(C(=O)NC(C)c2ccccc2)c1[N+](=O)[O-] (configuration not stated) | 48.8% | 9.2 | x | 2.7% | -3.5
Cn1ccc(C(=O)NC(=S)Nc2ccc([N+](=O)[O-])cc2O)n1 | 62.1% | 27.8* | -10.3% | 144.1% | 34.0
CCSc1nnc2c(n1)OC(C)(C)Nc1ccccc1-2 | 15.0% | 33.8* | 5.2% | 36.4% | 65.1*
CN1CCN(C(=S)c2ccc(-c3cc(Cl)ccc3Cl)o2)CC1 | 1.3% | 8.5 | -30.8% | u | 8.6
CC[N+](CC)(CC)CC[C@](O)(c1ccccc1)C1CCCCC1 | 5.73µM* | x | x | 6.42µM* | x
CCc1ccc(O)c(-c2cc(C(=O)Nc3cccnc3)[nH]n2)c1 | 0.415µM* | 28.0* | 2.5% | u | 93.3*
Cc1ccc2nc(NC(=O)COC(=O)CSc3nc(C)cc(C)n3)sc2c1 | 51.8% | 40.5* | 12.1% | 114.4% | 78.0*
CC(c1ccon1)N(C)Cc1cn(Cc2ccccc2)nc1-c1ccc2c(c1)OCO2 (configuration not stated) | u | -0.7 | -7.6% | u | -2.4
O=C(c1ccc([N+](=O)[O-])cc1)N1C=CC(C(F)(F)F)=NCC1 | 11.6% | -2.4 | x | -27.6% | -7.2
COc1cc(OC)c(N(C)S(=O)(=O)c2cccc(C(=O)Nc3nnc(C4CC4)s3)c2)cc1Cl | u | -5.5 | -4.2% | 13.1µM* | -6.0
Cc1[nH]c2ccccc2c1/C=N/Nc1ccccn1 | 10.4µM* | 15.2 | -27.5% | 0.0% | 49.1
COC(=O)[C@@]12CCCCN1[C@H](c1ccc(-c3ccc(C(C)=O)cc3)c(OC)c1)[C@@H]1C(=O)N(C)C(=O)[C@@H]12 | u | x | x | 8.28µM* | x
CCOC(=O)COc1ccc2c(=O)cc(-c3ccccc3)oc2c1 | 42.4% | 8.9 | -30.3% | 65.1% | 18.8
O=C(Nc1nc(-c2ccc(Cl)cc2Cl)cs1)C1CCCO1 (configuration not stated) | 55.6% | 9.3 | -5.7% | 14.9% | 7.5
COc1ccc(S(=O)(=O)NCCCN2CCCC2=O)c(OC)c1 | -1.7% | -0.5 | 2.6% | 7.8% | 13.9
C#CCOc1ccc(C(=O)N(C)c2ccccc2I)cc1 | x | 20.0 | x | x | 14.7
SMILES | Pf growth 96h | Cycloheximide cs | NS1 inh | Pf growth 48h | Shiga toxin inh
CCOC(=O)c1cnc2c(C(=O)OCC)cnn2c1N | 81.6% | 13.3 | 0.3% | 77.1% | 21.9
CC(C)(C)c1ccc(NC(=O)N2CCN(c3ccc([N+](=O)[O-])cn3)CC2)cc1 | 2.33µM* | 9.8 | -1.3% | 5.22µM* | 13.2
OCCN(CC(O)Cn1ccc2ccccc21)CC(O)Cn1ccc2ccccc21 (configuration not stated) | 11.3% | -0.3 | 5.5% | u | -17.0
Cn1c(CSc2ccccc2)c(C#N)c2ccccc21 | 13.3% | 43.2* | -58.0% | 2.7% | 81.4*
COc1ccc(C(=O)OCC(=O)NCc2ccccc2)c(OC)c1OC | 29.2% | -2.3 | -3.0% | 16.0% | -17.4
Cc1cc(N2CCN(C)CC2)nc2ccc(NC(=S)N3CCCCC3)cc12 | 9.28µM* | 20.5 | 8.0% | 3.29µM* | 26.6
